The target of assay [1] is T1, Serine/threonine-protein kinase TBK1 (Homo sapiens) (UniProt Q9UHD2).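 Also: values are mean inhibition of TBK1, screened as part of the GSK published kinase inhibitor set.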
T1 sequence (whole entry): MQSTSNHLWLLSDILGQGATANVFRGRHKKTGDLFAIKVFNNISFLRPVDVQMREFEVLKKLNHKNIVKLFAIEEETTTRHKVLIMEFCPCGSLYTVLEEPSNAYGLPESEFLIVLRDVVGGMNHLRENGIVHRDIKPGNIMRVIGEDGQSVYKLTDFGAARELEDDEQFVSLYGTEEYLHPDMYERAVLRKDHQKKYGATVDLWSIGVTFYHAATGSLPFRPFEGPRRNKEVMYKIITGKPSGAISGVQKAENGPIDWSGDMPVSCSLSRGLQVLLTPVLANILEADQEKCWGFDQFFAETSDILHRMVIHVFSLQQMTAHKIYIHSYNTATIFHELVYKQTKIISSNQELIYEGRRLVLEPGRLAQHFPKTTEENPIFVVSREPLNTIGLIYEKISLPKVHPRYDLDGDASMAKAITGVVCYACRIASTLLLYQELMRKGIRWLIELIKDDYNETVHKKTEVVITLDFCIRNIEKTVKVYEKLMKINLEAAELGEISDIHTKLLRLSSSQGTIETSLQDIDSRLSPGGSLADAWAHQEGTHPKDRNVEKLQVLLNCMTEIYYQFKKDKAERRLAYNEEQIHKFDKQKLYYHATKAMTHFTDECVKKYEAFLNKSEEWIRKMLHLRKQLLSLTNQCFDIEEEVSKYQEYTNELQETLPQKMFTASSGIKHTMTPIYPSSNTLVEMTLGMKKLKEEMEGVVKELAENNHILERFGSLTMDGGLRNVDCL
Particulars: at 1 µM.

The target in assay [2] is T2, Testis-specific serine/threonine-protein kinase 1 (Homo sapiens) (UniProt Q9BXA7).
T2 sequence (whole entry): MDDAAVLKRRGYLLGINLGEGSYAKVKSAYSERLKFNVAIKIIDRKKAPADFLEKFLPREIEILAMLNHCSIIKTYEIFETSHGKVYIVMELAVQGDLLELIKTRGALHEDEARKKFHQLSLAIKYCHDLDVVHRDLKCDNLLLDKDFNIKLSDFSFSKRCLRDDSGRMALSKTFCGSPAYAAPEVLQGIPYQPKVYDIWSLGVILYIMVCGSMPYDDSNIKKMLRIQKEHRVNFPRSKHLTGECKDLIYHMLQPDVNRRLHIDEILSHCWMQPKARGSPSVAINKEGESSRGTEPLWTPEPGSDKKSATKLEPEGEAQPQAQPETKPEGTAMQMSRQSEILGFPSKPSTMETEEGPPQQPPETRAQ
To be noted: at 0.1 µM.

The target in assay [3] is T2, Testis-specific serine/threonine-protein kinase 1 (Homo sapiens). To be noted: at 1 µM.
Assay [4] has as its target T3, Testis-specific serine/threonine-protein kinase 2 (Homo sapiens) (UniProt Q96PF2).
T3 sequence (whole entry): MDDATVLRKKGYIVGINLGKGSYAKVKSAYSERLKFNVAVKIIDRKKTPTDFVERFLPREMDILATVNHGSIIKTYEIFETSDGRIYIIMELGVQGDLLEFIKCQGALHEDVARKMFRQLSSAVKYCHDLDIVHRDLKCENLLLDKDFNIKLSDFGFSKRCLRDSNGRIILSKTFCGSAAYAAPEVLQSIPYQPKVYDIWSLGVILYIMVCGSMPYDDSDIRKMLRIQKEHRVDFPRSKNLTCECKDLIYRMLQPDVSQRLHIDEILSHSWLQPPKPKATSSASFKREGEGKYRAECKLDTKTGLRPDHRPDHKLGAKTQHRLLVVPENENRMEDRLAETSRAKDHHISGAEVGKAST
To be noted: at 0.1 µM.

Assay [5] addresses T3, Testis-specific serine/threonine-protein kinase 2 (Homo sapiens). Particulars: at 1 µM.
Assay [6] concerns the target Casein kinase I isoform alpha (Homo sapiens) (UniProt P48729). To be noted: at 0.1 µM.
Assay [7] has the same target. Particulars: at 1 µM.
The target of assay [8] is Casein kinase I isoform gamma-1 (Homo sapiens) (UniProt Q9HCP0). To be noted: at 0.1 µM.
Chain of Casein kinase I isoform gamma-1 (Homo sapiens) (Q9HCP0 whole entry, looked up, canonical isoform): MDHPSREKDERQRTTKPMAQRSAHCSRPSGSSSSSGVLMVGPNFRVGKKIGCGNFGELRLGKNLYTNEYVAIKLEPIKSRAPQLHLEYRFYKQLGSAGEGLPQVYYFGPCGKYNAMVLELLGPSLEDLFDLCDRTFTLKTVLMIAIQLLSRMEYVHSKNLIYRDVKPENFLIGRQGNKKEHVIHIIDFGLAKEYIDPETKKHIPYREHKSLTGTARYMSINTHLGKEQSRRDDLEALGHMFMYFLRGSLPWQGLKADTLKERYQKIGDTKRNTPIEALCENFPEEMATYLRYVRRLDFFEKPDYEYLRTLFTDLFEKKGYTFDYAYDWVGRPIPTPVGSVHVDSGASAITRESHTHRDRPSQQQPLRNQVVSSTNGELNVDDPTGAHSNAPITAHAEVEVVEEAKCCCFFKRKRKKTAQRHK
For assay [9] the target is unchanged. Particulars: at 1 µM.
For assay [10], the target named is Casein kinase I isoform gamma-2 (Homo sapiens) (UniProt P78368). To be noted: at 0.1 µM.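 Also: values are mean inhibition figures reported as part of the GSK PKIS dataset.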
Chain of Casein kinase I isoform gamma-2 (Homo sapiens) (P78368 whole entry, looked up, canonical isoform): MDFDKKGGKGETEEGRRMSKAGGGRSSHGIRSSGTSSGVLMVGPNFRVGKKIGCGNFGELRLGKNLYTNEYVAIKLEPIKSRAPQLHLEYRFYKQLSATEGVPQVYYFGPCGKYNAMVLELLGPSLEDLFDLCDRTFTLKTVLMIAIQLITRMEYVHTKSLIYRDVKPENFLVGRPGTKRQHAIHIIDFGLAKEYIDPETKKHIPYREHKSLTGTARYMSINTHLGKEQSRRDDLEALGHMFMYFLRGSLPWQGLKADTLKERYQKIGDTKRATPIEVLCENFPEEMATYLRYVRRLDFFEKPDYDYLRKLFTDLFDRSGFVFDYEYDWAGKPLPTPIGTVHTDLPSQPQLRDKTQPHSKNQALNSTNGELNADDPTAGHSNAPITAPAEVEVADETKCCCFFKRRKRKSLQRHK

Structures are written as SMILES.

Chain of Casein kinase I isoform alpha (Homo sapiens) (P48729 2-337 limits assumed): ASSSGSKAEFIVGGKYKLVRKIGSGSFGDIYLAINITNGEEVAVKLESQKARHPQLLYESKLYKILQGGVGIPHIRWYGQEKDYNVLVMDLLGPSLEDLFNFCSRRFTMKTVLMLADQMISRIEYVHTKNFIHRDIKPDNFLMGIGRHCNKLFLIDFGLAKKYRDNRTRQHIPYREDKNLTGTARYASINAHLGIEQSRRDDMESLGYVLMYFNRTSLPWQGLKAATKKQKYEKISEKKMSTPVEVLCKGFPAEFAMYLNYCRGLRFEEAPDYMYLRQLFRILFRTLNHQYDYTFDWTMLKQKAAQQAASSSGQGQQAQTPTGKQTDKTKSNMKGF

Usually inhibition stands for the drop in the measured response relative to a control, in per cent. `O=C1NC(=O)C(N2CCc3ccccc32)=C1c1ccc(Cl)cc1`: the inhibition is 5.62% in assay [1]; 3.65% in assay [2]; 2.94% in [3]; 1.38% in assay [4]; 0.39% in assay [5]; 4.4% in assay [6]. The inhibition is 5.22% in assay [7], 4.48% in assay [8], 5.14% in assay [9] and 2.83% in assay [10].
For the molecule `CNC(=O)c1cncc(/C=C/c2c(Cl)cccc2Cl)c1`, the inhibition in assay [1] is 4.76%; in assay [2], 3.51%; in assay [3], 4.44%; in assay [4], 1.15%; in assay [5] it was 3.45%; in assay [6], 2.31%. Further, the inhibition in assay [7] was 6.99%; in assay [8], 4.49%; in assay [9], 6.18%; in assay [10], 2.94%.
Turning to `CC(=O)Nc1cccc(C#Cc2cncnc2Nc2ccc(OCc3cccc(F)c3)c(Cl)c2)n1`, the inhibition in assay [1] is -0.27%; in assay [2] it was 2.3%; in [3], 4.75%; in assay [4], 0.15%; in [5], 5.54%; in assay [6] it was 0.01%. Besides, the inhibition in [7] is -1.03%; in assay [8], -1.49%; in assay [9] it was -2.35%; in assay [10] it was -0.28%.
With `Nc1nc(-c2ccc3c(c2)C(=Cc2cc(Br)c(O)c(Br)c2)C(=O)N3)cs1`, the inhibition in [1] was 0.36%; in assay [2], -0.52%; in assay [3], -0.1%; in assay [4], -1.49%; in assay [5], 0.36%; in assay [6] it was -0.89%. Besides, the inhibition in assay [7] was -1.31%; in assay [8] it was -1.34%; in assay [9] it was -1.14%; in assay [10], -1.3%.
`CS(=O)(=O)CCNCc1ccc(-c2ccc3ncnc(Nc4ccc(OCc5ccccc5)c(Cl)c4)c3c2)o1`: the inhibition was 2.91% in [1]; 2.07% in [2]; 1.74% in [3]; -0.14% in [4]; 0.89% in [5]; -0.43% in assay [6]. Also, the inhibition in assay [7] was 0.15%; in assay [8], 1.35%; in assay [9], 0.05%; in [10] it was -0.08%.
For `CCn1c(-c2nonc2N)nc2cncc(C(=O)N3CCNCC3)c21`, the inhibition in assay [1] came to 5.51%; in assay [2], 4.82%; in assay [3], 5.83%; in assay [4], 2.4%; in assay [5], 3.03%; in assay [6], 6.74%. In addition, the inhibition in [7] was found to be 9.8%; in assay [8], 5.02%; in [9] it was 6.64%; in assay [10] it was 4.43%.
`Nc1ncnc2occ(-c3ccc(NC(=O)Nc4cccc(C(F)(F)F)c4)cc3)c12`: the inhibition is 4.59% in assay [1]; 4.54% in assay [2]; 4.9% in assay [3]; 1.47% in [4]; 2.55% in assay [5]; 3.35% in [6]. Further, the inhibition in assay [7] stood at 5.6%; in assay [8], 5.08%; in [9] it was 10.1%; in assay [10], 4.03%.
For the molecule `COc1cc(C)c(NC(=O)CN(C)C)cc1Nc1nc(Nc2cccc(F)c2C(N)=O)c2cc[nH]c2n1`, the inhibition in assay [1] is 25.5%; in [2] it was 61.6%; in assay [3], 89.3%; in [4], 31.8%; in assay [5], 73.2%; in assay [6], -0.74%. Also, the inhibition in assay [7] worked out at 21.5%; in [8], 2.04%; in assay [9], 12.9%; in assay [10], 1.61%.
As to `CCn1c(-c2nonc2N)nc2c(N3CCCC3)nccc21`, the inhibition in assay [1] is 2.54%; in assay [2], 0.01%; in assay [3], -0.07%; in assay [4] it was -0.87%; in assay [5], 0.44%; in assay [6] it was -0.35%. Further, the inhibition was 0.23% in assay [7], -0.72% in assay [8], -0.83% in assay [9] and -0.88% in assay [10].
For `COc1ccc(-c2nn3ncccc3c2-c2ccnc(Nc3ccc(Cl)c(C(F)(F)F)c3)n2)cc1`, the inhibition in assay [1] was 2.16%; in [2], 2.65%; in assay [3] it was 4.89%; in [4], 2.27%; in assay [5], 5.15%; in [6], -4.74%. Moreover, the inhibition in [7] came out at 0.96%; in assay [8] it was 1.89%; in [9] it was 2.18%; in [10], 1.23%.
In the case of `CCCN1CCC(Oc2cc(Nc3nc(Nc4cccc(F)c4C(N)=O)c4cc[nH]c4n3)c(OC)cc2Cl)CC1`, the inhibition in assay [1] came to 2.35%; in assay [2], 21.3%; in assay [3], 57.3%; in [4] it was 7.49%; in assay [5], 26.8%; in [6], 0.93%. Moreover, the inhibition in assay [7] is 12.1%; in assay [8] it was -0.95%; in [9] it was 8.29%; in assay [10], -0.58%.
For the molecule `Cc1ccc(NC(=O)c2ccnc(N3CCCC3)c2)cc1-c1ccc(C(=O)NCC2CC2)cc1`, the inhibition in assay [1] turned out to be 8.32%; in assay [2] it was 3.77%; in [3], 3.59%; in [4], 1.08%; in assay [5], 1.39%; in [6], 5.28%. Moreover, the inhibition was 2.01% in assay [7], 0.99% in assay [8], 3.3% in assay [9] and -0.87% in [10].
`O=C1NC(=O)C(c2ccc(Cl)cc2)=C1Nc1ccc(Cl)c(C(=O)O)c1`: the inhibition is 0.78% in assay [1]; -1.77% in assay [2]; -3.14% in assay [3]; -1.44% in assay [4]; -2.14% in [5]; 0.85% in assay [6]. Also, the inhibition in assay [7] is -1.03%; in assay [8] it was -1.57%; in assay [9], -2.04%; in assay [10] it was -1.56%.
Turning to `COc1ccc(COc2ccc(Cc3cnc(N)nc3N)cc2OC)cc1`, the inhibition in assay [1] was 2.86%; in [2], 0.44%; in assay [3], -1.27%; in assay [4], -0.95%; in assay [5], -0.65%; in [6], 0.49%. Besides, the inhibition was 0.48% in [7], -0.8% in assay [8], -0.45% in assay [9] and -2.36% in [10].
Consider `Fc1cccc(COc2ccc(Nc3ncnc4cc(-c5ccc[nH]5)sc34)cc2Cl)c1`, for which the inhibition came to 3.65% in assay [1]; 2.48% in assay [2]; 2.76% in [3]; 1.09% in [4]; 2.13% in [5]; 0.63% in assay [6]. Also, the inhibition in assay [7] is 0.84%; in assay [8] it was -1.43%; in [9], -0.95%; in [10] it was -1.97%.
Take `CCn1c(-c2nonc2N)nc2c(C#CC(C)(C)O)nc(OC[C@@H](N)c3ccccc3)cc21`: the inhibition in [1] was 3.45%; in assay [2], 9.5%; in [3] it was 53.4%; in assay [4] it was 0.46%; in [5], -0.44%; in assay [6], -0.17%. Moreover, the inhibition was 0.97% in [7], -1.79% in [8], 2.42% in [9] and -1.05% in assay [10].

The record behind these values is ChEMBL document CHEMBL1961873, “Compounds: GSK PKIS; Assays: Nanosyn kinase panel” (2012).
